aSyn yeast rescue: rescues yeast growth from alpha-synuclein toxicity; S. cerevisiae alpha-synuclein toxicity rescue, BacTiter-Glo growth, 24 h; Potency, µM (series often up to 46.1 µM), hits mostly activators; actives 0.02% (n = 94,000); active = well fitted activation curve with a large enough effect; also: 0% is about no effect
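Growth restoration measured by BacTiter-Glo luminescence after 24 hr at 30 deg C; alpha-synuclein yeast, raffinose-pregrown to mid-log, were added at OD600=0.02 in galactose medium onto pinned compounds.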
* hit, by the source's call. This is one part of a sample in which hits are shown more often than they occur. Potency is read from the fitted curve at half-maximal effect.

`O=C(NCCc1ccc(Cl)cc1)C(=O)NCC(c1ccc2c(c1)OCO2)N1CCOCC1` (configuration not stated) gave aSyn yeast rescue inactive.
For Cc1nnc(NCc2ccc(F)cc2)c2c1nnn2Cc1ccccc1Cl the results were aSyn yeast rescue inactive.
`Cc1nc(-c2ccc(S(=O)(=O)N(Cc3ccccc3)C(C)C)cc2)co1` gave aSyn yeast rescue inactive.
For COc1cccc(NC(CNS(=O)(=O)c2ccc(Cl)cc2)c2ccccc2)c1 (configuration not stated) the results were aSyn yeast rescue inactive.
CCC(C(=O)Nc1ccc(C(=O)OC)cc1)n1c(=O)c(-c2ccccc2NC(C)=O)nc2ccccc21 (configuration not stated) was read as aSyn yeast rescue inactive.
Screening COc1ccc(-c2cn3c(n2)sc2cc(C(=O)Nc4ccc(F)cc4Cl)ccc23)cc1 returned aSyn yeast rescue inactive.
For O=C(CCC1CCCC1)N1CCc2c([nH]c3ccccc23)C1c1ccc(F)cc1 (configuration not stated) the results were aSyn yeast rescue inactive.
CN(Cc1ccccc1)C(=O)c1ncn2c1c(=O)[nH]c1cccnc12 was read as aSyn yeast rescue inactive.
For COC(=O)c1ccccc1NC(=O)c1c(NC(=O)c2ccco2)sc2c1CCC(C(C)(C)C)C2 (configuration not stated) the results were aSyn yeast rescue inactive.
CCN(c1ccccc1)S(=O)(=O)c1nnc(NC(=O)c2ccccc2)s1 was read as aSyn yeast rescue inactive.
`COc1ccc(NC(=O)Cn2nnnc2-c2ccccc2F)c(C)c1` gave aSyn yeast rescue inactive.
Screening Cc1ccc(C2c3[nH]c4ccccc4c3CCN2C(=O)CSCc2ccc(F)cc2)cc1 (configuration not stated) returned aSyn yeast rescue 15.8µM*.
COc1cccc2sc(N(Cc3cccnc3)C(=O)COc3ccccc3)nc12 was read as aSyn yeast rescue inactive.
For O=C(NCCC1=CCCCC1)c1ccc2c(c1)N(Cc1cccc(Cl)c1)C(=O)c1ccccc1S2=O (configuration not stated) the results were aSyn yeast rescue inactive.
Screening COc1ccc(C)cc1NC(=O)c1cc(S(=O)(=O)N2CCCCC2)c[nH]1 returned aSyn yeast rescue inactive.
`Cc1ccc(Nc2nnc(-c3ccc(C)c(S(=O)(=O)N4CCOCC4)c3)c3ccccc23)c(C)c1` gave aSyn yeast rescue inactive.
Screening CC1Cc2cc(S(=O)(=O)CCC(=O)NCc3ccccc3Cl)ccc2N1C(=O)C1CC1 (configuration not stated) returned aSyn yeast rescue inactive.
O=C(Nc1ccc2c(c1)CCCN2C(=O)c1cccs1)c1ccccc1Cl was read as aSyn yeast rescue inactive.
For CCOc1ccc(Oc2nc(NCC(C)C)nc(N3CCOCC3)n2)nn1 the results were aSyn yeast rescue inactive.
For CCOCC(=O)Nc1ccc(-c2cn3c(C)csc3n2)cc1 the results were aSyn yeast rescue inactive.
Screening Cc1cc(Nc2cccc(Cl)c2)nc2ccc(NC(=O)c3ccc(F)cc3Cl)cc12 returned aSyn yeast rescue inactive.
Screening Cc1ccc(N2CC(NC(=O)CCCc3ccccc3)CC2=O)cc1 (configuration not stated) returned aSyn yeast rescue inactive.
For Cc1ccc(S(=O)(=O)c2nc(-c3ccc(F)cc3)oc2SCC(=O)c2ccccc2)cc1 the results were aSyn yeast rescue inactive.
Screening CCOc1ccc(C2c3[nH]c4ccccc4c3CCN2C(=O)CSc2ccccc2)cc1 (configuration not stated) returned aSyn yeast rescue inactive.
`Cc1ccc(N2CCn3c2nc2c3c(=O)n(CCCc3ccccc3)c(=O)n2C)cc1` gave aSyn yeast rescue inactive.
Cc1c(/C=C(\C#N)C(=O)Nc2cccc(Cl)c2)c2ccccc2n1Cc1ccccc1Cl was read as aSyn yeast rescue inactive.
For Cc1ccc(Cl)cc1N1CCN(Cc2nnc(-c3ccc4c(c3)OCO4)o2)CC1 the results were aSyn yeast rescue inactive.
`Cc1ccc(S(=O)(=O)Nc2ccc3nc(-c4ccc(F)cc4)oc3c2)cc1` gave aSyn yeast rescue inactive.
`CCS(=O)(=O)c1ncc(Cl)c(C(=O)N2CCN(c3cccc(Cl)c3)CC2)n1` gave aSyn yeast rescue inactive.
For CCOC(=O)N1CCN(C(=O)CN(c2cccc(Cl)c2)S(=O)(=O)c2ccccc2)CC1 the results were aSyn yeast rescue inactive.
O=C(C1COc2ccccc2O1)N(Cc1cccnc1)c1nc2c(Cl)cccc2s1 (configuration not stated) was read as aSyn yeast rescue inactive.
`CCN(CCN(C)C)C(=O)Cn1ncc2c([nH]c3ccc(C)cc32)c1=O` gave aSyn yeast rescue inactive.
CCc1ccc(NC(=O)c2cc(S(=O)(=O)NC3CCCC3)ccc2F)cc1 was read as aSyn yeast rescue inactive.
For CCCN(CCC)C(=O)Cn1c(=O)n(-c2ccc(OC)cc2OC)c(=O)c2c3c(sc21)CCC3 the results were aSyn yeast rescue inactive.
`CCc1ccccc1NC(=O)N1CCc2c([nH]c3ccccc23)C1c1ccc(C)cc1` (configuration not stated) gave aSyn yeast rescue inactive.
Screening Cc1ccccc1CSc1nnc2[nH]c(=O)cc(-c3ccccc3)n12 returned aSyn yeast rescue inactive.
For CCOc1ccc(CNCc2c(C(=O)O)c(C)n(Cc3ccc(C)cc3)c2C)cc1 the results were aSyn yeast rescue inactive.
`Cc1ccc(NC(=O)c2cc(S(=O)(=O)NC3CCCCCC3)ccc2F)cc1F` gave aSyn yeast rescue 25.1µM*.
`CCOc1ccc(-n2nc(CO)c(C(=O)NCc3cccc(OC)c3)n2)cc1` gave aSyn yeast rescue inactive.
`Cc1ccc(-c2nc(S(=O)(=O)c3ccc(C)cc3)c(SCC(=O)c3ccccc3)o2)cc1` gave aSyn yeast rescue 17.8µM*.
Screening O=C(CSc1oc(-c2ccc(F)cc2)nc1S(=O)(=O)c1ccccc1)c1ccc(Cl)cc1 returned aSyn yeast rescue inactive.
`COc1ccccc1C(=O)NCc1nc2cccnc2n1Cc1ccc(F)cc1` gave aSyn yeast rescue inactive.
Screening CSc1ccc(C2c3[nH]c4ccccc4c3CCN2C(=O)CCc2ccccc2)cc1 (configuration not stated) returned aSyn yeast rescue inactive.
Screening CC(=O)c1ccc(NC(=O)CSc2nnc(-c3ccncc3)n2-c2ccccc2)cc1 returned aSyn yeast rescue inactive.
CC1CCN(S(=O)(=O)c2ccc3nc(Nc4cccc(F)c4)ccc3c2)CC1 was read as aSyn yeast rescue inactive.
`O=C(Cn1c(=O)c2cccn2c2ccc(F)cc21)NCc1cccc(Cl)c1` gave aSyn yeast rescue inactive.
`CSc1nc(C)cc(Nc2cccc(C(=O)O)c2)n1` gave aSyn yeast rescue inactive.
`Cc1ccc(NC(=O)c2cc(S(=O)(=O)N3CCCCCC3)ccc2F)cc1F` gave aSyn yeast rescue inactive.
CCCn1c(=O)c2sccc2n2c(CCCC(=O)NCCc3ccc(Cl)cc3)nnc12 was read as aSyn yeast rescue inactive.
Screening COc1ccc(-c2nc3ccc(NS(=O)(=O)c4ccccc4)cc3o2)cc1 returned aSyn yeast rescue inactive.
`CCc1ccc(S(=O)(=O)NCc2nc3cccnc3n2Cc2cccc(OC)c2)cc1` gave aSyn yeast rescue inactive.
For Cc1ccc(CCNC(=O)CS(=O)Cc2nc(-c3cccs3)oc2C)cc1 (configuration not stated) the results were aSyn yeast rescue inactive.
For CC(=O)c1ccc(NC(=O)Cn2cc(S(=O)(=O)Cc3ccccc3Cl)c3ccccc32)cc1 the results were aSyn yeast rescue inactive.
Screening CCc1ccc(-c2nc(CS(=O)CC(=O)NCCc3ccc(C)cc3)c(C)o2)cc1 (configuration not stated) returned aSyn yeast rescue 20µM*.

High-throughput results as filed in PubChem.
